Experimental data published in the supplement of paper PMC4840960.

system: E18 rat cortical neuron-glia co-culture; assay: myelination (MBP fiber length per Olig2+ nucleus), % of 1 µM DAPT response (DMSO = 0) (% of DAPT); higher = more myelination, active = 50 or more; conditions: 1 µM; treatment time: 8 days (DIV5-DIV13)
How it was run: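 Primary E18 rat cortical co-cultures (papain-dissociated, 20,000 cells/well on poly-d-lysine/laminin 96-well plates) received library compounds at 1 or 5 µM in myelination medium from DIV5 to DIV13. Cells were fixed in 4 % paraformaldehyde and immunostained for MBP and Olig2 with DAPI, and four 10X fields per well in duplicate wells were analysed. Myelination was continuous straight MBP fiber length per Olig2+ nucleus, normalised to 0.1 % DMSO (0) and a 1 µM positive control (100).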

SMILES | myelination
COc1ccc(C(=O)NCc2ccc(OCCN(C)C)cc2)cc1OC [Itopride] | -10.9 (inactive)
C#C[C@]1(O)CC[C@H]2[C@@H]3CCC4=CC(=O)CC[C@@H]4[C@H]3CC[C@@]21CC [Levonorgestrel] | -13.4 (inactive)
CNCCCCOc1ccccc1Cc1ccccc1 [Bifemelane] | -39.7 (inactive)
Cc1onc(-c2ccccc2)c1-c1ccc(S(N)(=O)=O)cc1 [Valdecoxib] | -12.1 (inactive)
CC(Cc1ccccc1)(NC(=O)CN)c1ccccc1 (centres undefined) [Remacemide] | -12.4 (inactive)
CO/N=C(\C(=O)N[C@@H]1C(=O)N2C(C(=O)O)=C(COC(C)=O)CS[C@H]12)c1csc(N)n1 [Cefotaxime] | -9.49 (inactive)
CC(C(=O)O)c1ccc(-c2ccccc2)c(F)c1 (centres undefined) [Flurbiprofen] | -16.8 (inactive)
CCn1cc(C(=O)O)c(=O)c2ccc(C)nc21 [Nalidixic Acid] | -2.25 (inactive)
COc1ccc([C@@H]2Sc3ccccc3N(CCN(C)C)C(=O)[C@@H]2OC(C)=O)cc1 [Diltiazem] | -10.1 (inactive)
Cc1cccc(C)c1OCC(C)N (centres undefined) [Mexiletine] | 8.19 (inactive)
COc1ccc(-c2oc3c(CC=C(C)C)c(O[C@@H]4O[C@H](CO)[C@@H](O)[C@H](O)[C@H]4O)cc(O)c3c(=O)c2O[C@@H]2O[C@@H](C)[C@H](O)[C@@H](O)[C@H]2O)cc1 [Icariin] | -14.4 (inactive)
CC(=O)/N=c1/sc(S(N)(=O)=O)nn1C [Methazolamide] | -8.24 (inactive)
C[C@H](CCC(=O)O)[C@H]1CC[C@H]2[C@@H]3C(=O)C[C@@H]4CC(=O)CC[C@]4(C)[C@H]3CC(=O)[C@]12C [Dehydrocholic Acid] | -18.3 (inactive)
CN(C)CCc1c[nH]c2ccc(Cn3cncn3)cc12 [Rizatriptan] | -15 (inactive)
NS(=O)(=O)c1cc(C2(O)NC(=O)c3ccccc32)ccc1Cl (centres undefined) [Chlorthalidone] | 18.9 (inactive)
COc1cc2nc(N(C)CCCNC(=O)C3CCCO3)nc(N)c2cc1OC (centres undefined) [Alfuzosin] | -57.9 (inactive)
CCCCN1CCCC1CNC(=O)c1cc(C#N)c2ccccc2c1OC (centres undefined) [Nafadotride] | -15 (inactive)
CC(C)(C)NC(=O)[C@H]1CC[C@H]2[C@@H]3CC[C@H]4NC(=O)C=C[C@]4(C)[C@H]3CC[C@]12C [Finasteride] | -19.1 (inactive)
C[C@H]1c2cccc(O)c2C(=O)C2=C(O)[C@]3(O)C(=O)C(C(N)=O)=C(O)[C@@H](N(C)C)[C@@H]3[C@@H](O)[C@@H]21 [Doxycycline] | -18.2 (inactive)
CCc1nn(CCCN2CCN(c3cccc(Cl)c3)CC2)c(=O)n1CCOc1ccccc1 [Nefazodone] | 2.86 (inactive)

SMILES | myelination
Cc1ccsc1C(=CCCN1CCC[C@@H](C(=O)O)C1)c1sccc1C [Tiagabine] | -23.8 (inactive)
CC(C)(C)NCC(O)c1ccc(O)c(CO)c1 (centres undefined) [Albuterol] | -29.6 (inactive)
C[C@]12CCC(=O)C=C1CC[C@@H]1[C@@H]2[C@@H](O)C[C@@]2(C)[C@H]1CC[C@]2(O)C(=O)CO [Hydrocortisone] | -10.9 (inactive)
CC(C)c1ccc2oc3nc(N)c(C(=O)O)cc3c(=O)c2c1 [Amlexanox] | -13.2 (inactive)
OC(c1cc(C(F)(F)F)nc2c(C(F)(F)F)cccc12)C1CCCCN1 (centres undefined) [Mefloquine] | -11.1 (inactive)
Cc1sc(N)c(C(=O)c2cccc(C(F)(F)F)c2)c1C | -18.7 (inactive)
NS(=O)(=O)c1cc2c(cc1Cl)N=CNS2(=O)=O [Chlorothiazide] | 3.67 (inactive)
c1ccc2c(CC3=NCCN3)cccc2c1 [Naphazoline] | 13.7 (inactive)
CCCNC(C)C(=O)Nc1ccccc1C (centres undefined) [Prilocaine] | -5.12 (inactive)
Cc1ncc([N+](=O)[O-])n1CCO [Metronidazole] | -7.63 (inactive)
O=C1CC2(CCCC2)CC(=O)N1CCNCC1COc2ccccc2O1 (centres undefined) [Binospirone] | -14.3 (inactive)
c1ccc2c(c1)CCCC2C1=NCCN1 (centres undefined) [Tyzine] | -6.18 (inactive)
Cc1cccc(Nc2ccncc2S(=O)(=O)NC(=O)NC(C)C)c1 [Torsemide] | -11.6 (inactive)
O=C1N(c2ccccc2)c2ccccc2C1(Cc1ccncc1)Cc1ccncc1 [Linopirdine] | -4.06 (inactive)
c1cnc(N2CCN(Cc3ccc4c(c3)OCO4)CC2)nc1 [Piribedil] | -24.5 (inactive)
CN1CCN(c2c(F)cc3c(=O)c(C(=O)O)cn4c3c2SCC4)CC1 [Rufloxacin] | 62.1
OC[C@H]1O[C@@H](Oc2cc(O)cc(/C=C/c3ccc(O)cc3)c2)[C@H](O)[C@@H](O)[C@@H]1O [Polydatin] | -20.3 (inactive)
CC[C@H](C)C(=O)O[C@H]1C[C@H](O)C=C2C=C[C@H](C)[C@H](CC[C@@H](O)C[C@@H](O)CC(=O)O)[C@H]21 [Pravastatin] | 2.73 (inactive)
COc1ccc(OC)c(C(O)CNC(=O)CN)c1 (centres undefined) [Midodrine] | -19.2 (inactive)
